From PubChem BioAssay (Tox21)
Activity calls are given as the source filed them. Unless noted, the call rests on the fitted dose curve; in most records, active means well fitted curve in the direction sought with a large enough effect in the repeat runs; inconclusive means weak or mixed curves; inactive means no such curve, though single readings can be large; an effect the other way counts as inactive or inconclusive.

Columns and labels:
[1] = qHTS assay to identify small molecule antagonists of the glucocorticoid receptor (GR) signaling pathway - cell viability counter screen (AID 720693); further: nearly all actives have a fitted effect of over 55% in size
[2] = qHTS assay for identifying genotoxic compounds that show differential cytotoxicity against isogenic chicken DT40 cell lines with known DNA damage response pathways - wild type cell line (AID 743012); further: nearly all actives have a fitted effect of over 60% in size; further: potency means the concentration at half of the fitted maximal effect
Procedure, shortened: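 Viability by ATP luminescence (CellTiter-Glo, 30 min RT) after 40 h compound treatment at 37 C/5% CO2, using 300 parental DNA repair-proficient DT40 cells per well.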

[3] = qHTS assay for identifying genotoxic compounds that show differential cytotoxicity against isogenic chicken DT40 cell lines with known DNA damage response pathways - Rev3 mutant cell line (AID 743014); further: nearly all actives have a fitted effect of over 55% in size; further: potency means the concentration at half of the fitted maximal effect
[4] = qHTS assay for identifying genotoxic compounds that show differential cytotoxicity against isogenic chicken DT40 cell lines with known DNA damage response pathways - Rad54/Ku70 mutant cell line (AID 743015); further: nearly all actives have a fitted effect of over 60% in size; further: potency means the concentration at half of the fitted maximal effect
[5] = qHTS assay to identify small molecule antagonists of the androgen receptor (AR) signaling pathway - cell viability counter screen (AID 743033; further: nearly all actives have a fitted effect of over 45% in size)
[6] = qHTS assay to identify small molecule antagonists of the androgen receptor (AR) signaling pathway using the MDA cell line - cell viability counter screen (AID 743041; further: nearly all actives have a fitted effect of over 45% in size)
Procedure, shortened: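 Using the breast carcinoma line MDA-kb2 AR-luc, test chemicals were co-incubated with R1881 for 16 h; CellTiter-Fluor reagent, added at 15.5 h, provided a fluorescence measure of live cells.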

[7] = qHTS assay to identify small molecule antagonists of the thyroid receptor (TR) signaling pathway - cell viability counter screen (AID 743064); further: nearly all actives have a fitted effect of over 50% in size
Procedure, shortened: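 Plate GH3.TRE-Luc cells; incubate 4 h at 37 °C; add compound, then T3 to 1 nM final; incubate 23.5 h; add CellTiter-Fluor; incubate 30 min at 37 °C, 5% CO2; read fluorescence.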

[8] = qHTS assay to identify small molecule antagonists of the thyroid receptor (TR) signaling pathway (AID 743065); further: nearly all actives have a fitted effect of over 55% in size; further: potency means the concentration at half of the fitted maximal effect
Procedure, shortened: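 Antagonism measured as loss of luciferase signal in GH3 cells stably carrying a TRE-luciferase reporter, co-treated with compound and T3 (1 nM final) for 23.5 h at 37 C. Viability was read in the same well by CellTiter-Fluor.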

[9] = test system: thyroid hormone receptor (rat, GH3 cells); assay: qHTS assay to identify small molecule agonists of the thyroid receptor (TR) signaling pathway (AID 743066; calls by dose curve)
[10] = qHTS assay to identify small molecule antagonists of the estrogen receptor alpha (ER-alpha) signaling pathway - cell viability counter screen (AID 743074; calls by dose curve; further: nearly all actives have a fitted effect of over 45% in size)
[11] = target: Estrogen receptor (Homo sapiens) (UniProt P03372); assay: qHTS assay to identify small molecule agonists of the estrogen receptor alpha (ER-alpha) signaling pathway (AID 743075; calls by dose curve; further: potency means the concentration at half of the fitted maximal effect)
Estrogen receptor (Homo sapiens), sequence (P03372 whole entry, looked up): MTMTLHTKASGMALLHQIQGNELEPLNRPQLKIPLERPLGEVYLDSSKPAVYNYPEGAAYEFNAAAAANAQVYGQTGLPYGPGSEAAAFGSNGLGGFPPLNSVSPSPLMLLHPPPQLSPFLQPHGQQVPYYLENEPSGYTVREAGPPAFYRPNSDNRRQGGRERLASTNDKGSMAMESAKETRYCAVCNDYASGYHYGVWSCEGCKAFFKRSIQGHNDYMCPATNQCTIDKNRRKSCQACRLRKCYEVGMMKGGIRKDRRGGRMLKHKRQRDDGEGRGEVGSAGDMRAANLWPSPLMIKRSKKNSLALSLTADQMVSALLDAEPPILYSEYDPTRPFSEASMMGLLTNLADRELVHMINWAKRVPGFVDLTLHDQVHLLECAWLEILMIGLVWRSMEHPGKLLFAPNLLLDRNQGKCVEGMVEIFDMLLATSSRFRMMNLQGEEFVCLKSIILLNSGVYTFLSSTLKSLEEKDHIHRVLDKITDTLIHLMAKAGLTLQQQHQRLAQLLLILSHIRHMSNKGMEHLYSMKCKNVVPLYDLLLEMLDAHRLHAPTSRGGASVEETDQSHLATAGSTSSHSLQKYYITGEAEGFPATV

[12] = qHTS assay to identify small molecule antagonists of the estrogen receptor alpha (ER-alpha) signaling pathway using the BG1 cell line (AID 743080; calls by dose curve;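 further: BG1 cells stimulated with 17beta-estradiol alongside compound; series mostly up to about 70 µM; nearly all actives have a fitted effect of over 25% in size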)
Procedure, shortened: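 BG1Luc4E2, endogenous ER-alpha, 4xERE-luc; 5 d charcoal-stripped FBS, phenol red free; 24 h plating; cpd + 17beta-estradiol 21.5 h, 37 C/5% CO2; CellTiter-Fluor viability 30 min, then ONE-Glo luciferase 30 min RT.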

[13] = qHTS assay to identify small molecule antagonists of the estrogen receptor alpha (ER-alpha) signaling pathway using the BG1 cell line - cell viability counter screen (AID 743081);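 further: compound given together with 17beta-estradiol as the ER stimulus; series mostly up to about 70 µM; nearly all actives have a fitted effect of over 45% in size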
[14] = target: Aromatase (Homo sapiens) (UniProt P11511); assay: qHTS assay to identify aromatase inhibitors (AID 743083); further: series mostly up to about 70 µM; nearly all actives have a fitted effect of over 55% in size
Aromatase (Homo sapiens), sequence (P11511 whole entry, looked up): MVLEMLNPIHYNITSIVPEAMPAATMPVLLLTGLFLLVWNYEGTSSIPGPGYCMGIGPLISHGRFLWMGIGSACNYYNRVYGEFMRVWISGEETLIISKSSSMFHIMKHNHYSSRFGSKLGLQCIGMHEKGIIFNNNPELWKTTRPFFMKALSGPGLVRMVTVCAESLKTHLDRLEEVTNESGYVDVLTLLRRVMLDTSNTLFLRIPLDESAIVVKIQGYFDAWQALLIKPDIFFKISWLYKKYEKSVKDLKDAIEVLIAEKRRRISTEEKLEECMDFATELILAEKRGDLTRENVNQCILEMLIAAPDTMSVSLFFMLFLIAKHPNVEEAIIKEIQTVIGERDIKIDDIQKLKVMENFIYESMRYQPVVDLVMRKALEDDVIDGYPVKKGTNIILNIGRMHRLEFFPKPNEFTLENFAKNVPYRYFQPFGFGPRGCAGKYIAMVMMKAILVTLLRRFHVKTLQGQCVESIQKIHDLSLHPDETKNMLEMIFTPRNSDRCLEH

[15] = target: Estrogen receptor (Homo sapiens) (UniProt P03372); assay: qHTS assay to identify small molecule antagonists of the estrogen receptor alpha (ER-alpha) signaling pathway (AID 743069; active means well fitted curve in the direction sought with a large enough effect in the signal ratio in the repeat runs, not every such curve was filed as active; inconclusive means weak or mixed curves, or effect the other way; inactive means no such curve, though single readings can be large or run the other way; the % refers to the signal ratio)
Procedure, shortened: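 Fluorescence intensity from a beta-lactamase FRET substrate served as the read-out. Cells: HEK293 with stably integrated ER-alpha-UAS-bla reporter. Agonist 17beta-estradiol was co-added with compounds; incubation 18 hr at 37C, substrate 2 hr at room temperature.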

[16] = target: Estrogen receptor (Homo sapiens) (UniProt P03372); assay: qHTS assay to identify small molecule agonists of the estrogen receptor alpha (ER-alpha) signaling pathway using the BG1 cell line (AID 743079); further: nearly all actives have a fitted effect of over 20% in size; further: potency means the concentration at half of the fitted maximal effect
[17] = target: Androgen receptor (Homo sapiens) (UniProt P10275); assay: qHTS assay to identify small molecule agonists of the androgen receptor (AR) signaling pathway (AID 743036; active means well fitted activation curve with a large enough effect in the signal ratio in the repeat runs, with a control signal flat, not every such curve was filed as active; inconclusive means weak or mixed curves, or effect the other way; inactive means no such curve, though single readings can be large or run the other way; the % refers to the signal ratio)
Androgen receptor (Homo sapiens), sequence (P10275 whole entry, looked up): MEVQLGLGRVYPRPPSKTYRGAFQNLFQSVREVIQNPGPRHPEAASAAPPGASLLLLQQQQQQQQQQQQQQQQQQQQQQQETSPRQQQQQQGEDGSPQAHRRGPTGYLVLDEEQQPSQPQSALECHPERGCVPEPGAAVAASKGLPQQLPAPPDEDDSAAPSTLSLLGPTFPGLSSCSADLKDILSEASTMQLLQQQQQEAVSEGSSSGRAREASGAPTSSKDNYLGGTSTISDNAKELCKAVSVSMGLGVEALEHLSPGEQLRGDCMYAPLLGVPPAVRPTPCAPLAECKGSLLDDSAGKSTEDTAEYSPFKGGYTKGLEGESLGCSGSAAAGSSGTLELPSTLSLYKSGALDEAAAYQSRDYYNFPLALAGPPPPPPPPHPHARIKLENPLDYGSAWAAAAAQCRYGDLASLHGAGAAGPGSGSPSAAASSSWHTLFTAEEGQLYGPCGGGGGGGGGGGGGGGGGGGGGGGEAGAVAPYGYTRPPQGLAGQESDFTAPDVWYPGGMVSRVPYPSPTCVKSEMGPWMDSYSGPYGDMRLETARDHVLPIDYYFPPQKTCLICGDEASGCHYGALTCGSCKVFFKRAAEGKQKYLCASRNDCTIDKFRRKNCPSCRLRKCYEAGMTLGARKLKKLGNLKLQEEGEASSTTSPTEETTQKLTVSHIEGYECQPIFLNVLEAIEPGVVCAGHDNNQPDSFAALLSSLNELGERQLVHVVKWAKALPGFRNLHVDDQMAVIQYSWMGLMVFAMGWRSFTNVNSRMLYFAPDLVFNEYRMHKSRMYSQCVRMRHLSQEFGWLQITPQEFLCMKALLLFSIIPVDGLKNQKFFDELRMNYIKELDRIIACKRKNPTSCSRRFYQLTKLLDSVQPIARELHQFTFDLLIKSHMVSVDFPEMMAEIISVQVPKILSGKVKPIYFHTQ
Procedure, shortened: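 Reporter line: GeneBLAzer AR-UAS-bla-GripTite (HEK293). Steps: plate cells, 4 h rest, add compounds, 16 h at 37C, add LiveBLAzer B/G substrate, 2 h at RT, read fluorescence.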

[18] = target: Androgen receptor (Homo sapiens) (UniProt P10275); assay: qHTS assay to identify small molecule antagonists of the androgen receptor (AR) signaling pathway (AID 743035; active means well fitted inhibition curve with a large enough effect in the signal ratio in the repeat runs, not every such curve was filed as active; inconclusive means weak or mixed curves, or effect the other way; inactive means no such curve, though single readings can be large or run the other way; the % refers to the signal ratio)
Procedure, shortened: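 Antagonist mode: AR-bla HEK293 cells co-treated with test compounds and agonist R1881 for 16 h at 37C, 5% CO2. Beta-lactamase activity read as FRET fluorescence after 2 h room-temperature substrate loading.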

[19] = target: Androgen receptor (Homo sapiens) (UniProt P10275); assay: qHTS assay to identify small molecule antagonists of the androgen receptor (AR) signaling pathway using the MDA cell line (AID 743042; further: nearly all actives have a fitted effect of over 55% in size)
Procedure, shortened: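 Antagonist mode: compounds plus R1881 agonist added to MDA-kb2 AR-luc cells, incubated 16 h at 37C. Luciferase reporter luminescence quantified, with multiplexed CellTiter-Fluor readout for cell viability.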

Measured: Potency

CN(c1nccc(=O)[nH]1)C1CCN(c2nc3ccccc3n2Cc2ccc(F)cc2)CC1
not listed: [15] | [16] | [17] | [18] | [19]
inactive: all other assays above

CC(CN)CCCN (configuration not stated)
not listed: [16] | [17] | [18] | [19]
inactive: all other assays above

CC(C)(C)c1ccc(OCC2CO2)cc1 (configuration not stated)
active: [16] 39.4 µM
not listed: [8] | [12] | [17] | [18] | [19]
inactive: all other assays above

COc1ccc(OC)c(OC)c1
not listed: [16] | [17] | [18] | [19]
inactive: all other assays above

N#CCc1cccc(C(F)(F)F)c1
not listed: [17] | [18] | [19]
inactive: all other assays above

Cn1c(NCCN(CCO)CCCc2ccc([N+](=O)[O-])cc2)cc(=O)n(C)c1=O
not listed: [11] | [12] | [15] | [16] | [17] | [18] | [19]
inactive: all other assays above

CC1(C)[C@H]2CC[C@]1(C)[C@H](O)C2
not listed: [11] | [12] | [15] | [16] | [17] | [18] | [19]
inactive: all other assays above

ClC(Cl)(Cl)c1ccc(C(Cl)(Cl)Cl)cc1
not listed: [14] | [17] | [18] | [19]
inactive: all other assays above

CCCCCCCCCCCCCCCBr
not listed: [17] | [18] | [19]
inactive: all other assays above

CN1CCC[C@@H]1c1cccnc1
not listed: [11] | [15] | [16] | [17] | [18] | [19]
inactive: all other assays above

CC(C)=CCCC(C)CC=O (configuration not stated)
not listed: [11] | [12] | [14] | [15] | [16] | [17] | [18] | [19]
inactive: all other assays above

c1ccc(OCc2ccc(CCCN3CCOCC3)cc2)cc1
active: [2] 0.531 µM | [3] 0.168 µM | [4] 0.596 µM | [8] 21.1 µM
not listed: [6] | [7] | [12] | [18] | [19]
inactive: all other assays above

COc1ccc(C(C)=O)cc1
active: [16] 44.6 µM
not listed: [7] | [10] | [15]
inactive: all other assays above

O=C(c1ccc(O)cc1)c1ccc(O)cc1
active: [11] 17.4 µM [inconclusive] | [16] 2.73 µM
not listed: [15] | [17] | [18]
inactive: all other assays above

CC(=O)Nc1ccc(/C=N/NC(N)=S)cc1
not listed: [11] | [12] | [15] | [16] | [17] | [18] | [19]
inactive: all other assays above

Cc1cccc(Oc2ccccc2)c1
not listed: [8] | [14] | [17] | [18] | [19]
inactive: all other assays above

CC(=O)NCCCS(=O)(=O)O
not listed: [17] | [18] | [19]
inactive: all other assays above

c1ccc(CNCc2ccccc2)cc1
active: [2] 54.5 µM | [3] 30.6 µM | [4] 43.3 µM
not listed: [17] | [18] | [19]
inactive: all other assays above
